In the library only some 7.3% were active in any assay of this set; here they are far more common.
VACV mCherry inh = qHTS for Stage-Specific Inhibitors of Vaccinia Orthopoxvirus: mCherry Reporter Primary qHTS. Vaccinia virus mCherry reporter infection, fluorescence. Potency, µM (series often up to 36.5 µM), inactives show at the highest dose activity change, negative = inhibition, actives largely listed as inhibitors. actives 0.63% (n = 310,000). AID 720579, 2013; calls by dose curve; tested in A549 cells; further: potency means the concentration at half of the fitted maximal effect; nearly all actives have a fitted effect of over 35% in size
Vaccinia Venus = qHTS for Stage-Specific Inhibitors of Vaccinia Orthopoxvirus: Venus Reporter Primary qHTS; Vaccinia virus Venus reporter expression, fluorescence; Potency, µM (doses to about 36.5 µM), for the others: at the top dose activity change, negative = inhibition, actives largely listed as inhibitors; actives 0.46% (n = 330,000); AID 720580, 2013; calls by dose curve; tested in A549 cells; further: potency means the concentration at half of the fitted maximal effect; nearly all actives have a fitted effect of over 30% in size
FMDV inh = High Throughput Screening for Foot and Mouth Disease Virus Antivirals | Potency, µM (series often up to 57.9 µM), inactives show at the highest dose activity change, negative = inhibition, most hits filed as inhibitors | AID 1159524, 2015 | actives 1.2% (n = 410,000) | FMDV antiviral cell-based qHTS; calls by dose curve; tested in HEK293T cells; further: read-out not given here; potency means the concentration at half of the fitted maximal effect; nearly all actives have a fitted effect of over 45% in size
HCV inh = qHTS Assay for Inhibitors of Hepatitis C Virus (HCV); Huh7.5.1 HCVcc-Cre infection, luciferase reporter, 44 h; actives 3.4% (n = 340,000); AID 651820, 2012; Potency, µM (titrated, usually from 41.8 µM), for the others: at the top dose activity change, negative = inhibition, usual class: inhibitors; active means well fitted inhibition curve with a large enough effect; inconclusive means small, poorly fitted or top-dose-only effect, or another doubt; inactive means no such curve, though single readings can be large or run the other way; further: potency means the concentration at half of the fitted maximal effect
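Cells (1,000/well) were plated 4 h before compound, then infected with HCVcc-Cre virus (~0.5 moi). After 44 h further culture, infection was read as luciferase luminescence following a 15 min substrate incubation at room temperature.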
HCMV antiviral = qHTS Assay for inhibitors of the human cytomegalovirus (HCMV) | HFF cells, HCMV-luciferase reporter, 72 h; hits give low values | activity change, negative = inhibition, % at 57.5 µM | actives 4.5% (n = 410,000) | AID 1259415, 2018; in the data active means activity change below about -60%; inconclusive means no clear call, values can overlap the other calls; inactive means above about -39%
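Two compound doses tested in HFFs infected with HCMV-luciferase, MOI 1 PFU/cell, 72 h at 37C. Lysate luminescence read with OneGlo; data normalized against buffer-only and 10uM Salinomycin inhibitor controls.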
* marks the source's active call; other numbers are inactive results; i = inactive; u = inconclusive; x = no result given; [ ] = remark or other dose. On the % scale 0 is the no-effect control and ±100 the full control effect.

SMILES	VACV mCherry inh	Vaccinia Venus	FMDV inh	HCV inh	HCMV antiviral
CCc1noc(C)c1C(=O)N1CCN(c2ccc([N+](=O)[O-])cc2)CC1	-10%	-16%	u	x	38
Cc1cccc(CN2C(=O)N(c3ccc(C(C)C)cc3)S(=O)(=O)c3ccccc32)c1	-8%	-4%	-5%	x	-69*
COCCCNC(=O)c1cn(Cc2c(F)cccc2Cl)nn1	2%	4%	4%	-16%	-90*
Cc1ccc(C)c(N2CCN(C(=O)CCCOc3cc(=O)n(C)c4ccccc34)CC2)c1	x	x	25µM*	10µM*	56
O=C(Nc1ccc2c(c1)OCCO2)c1cc2sccc2n1Cc1ccc(F)cc1	-10%	-14%	-27%	u	-30
O=[N+]([O-])c1cccc(-c2cn(-c3ccccc3)c(=S)[nH]2)c1	0%	-12%	36%	-15%	89
O=C(N/N=C/c1sc(N2CCOCC2)nc1-c1ccccc1)c1cccc(S(=O)(=O)N2CCCC2)c1	u	u	u	3.5µM*	-112*
Cc1ccc(C(=O)CSc2nnc(COc3cccc4cccnc34)o2)cc1	-4%	11%	x	-26%	-15
CCCOc1ccccc1C(=O)Nc1ccc(S(=O)(=O)N2CCN(C)CC2)cc1	x	x	-14%	22µM*	-22
COc1cccc(-c2csc(N3CCN(C(=S)Nc4ccccc4)CC3)n2)c1	-20%	-15%	x	-19%	-8
N#CC(C#N)=C1c2cc(S(N)(=O)=O)ccc2-c2ccc(S(N)(=O)=O)cc21	x	x	25µM*	-2%	3
COc1ccc(CCNC(=O)c2ccc(-c3ccc([N+](=O)[O-])cc3)o2)cc1OC	-1%	-21%	18µM*	-25%	-69*
Cc1nc(NCCc2cnc[nH]2)c2oc3ccccc3c2n1	i	-14%	x	-1%	34
COC(=O)[C@@]1(Cc2ccc(OC)cc2)[C@H]2c3cc(C(=O)N(C)C)n(CCc4ccc(OC)c(Br)c4)c3C[C@H]2CN1C(=O)c1ccccc1	x	x	x	6%[8.37 µM]	x
COC(=O)NNC(=O)COc1ccc(Cl)cc1	x	x	16%	17%	-108*
O=S(=O)(Nc1cccc(-c2ccc(N3CCCCC3)nn2)c1)c1ccc(Cl)s1	-12%	1%	-12%	x	84
CCOc1ccc(NC(=O)Cn2cnc3sc(C)c(S(=O)(=O)N4CCN(c5ccccc5OC)CC4)c3c2=O)cc1	18%	-3%	0%	x	-1
CCOC(=O)c1c(CN(CC)CC)oc2cc(Br)c(O)cc12	u	-29%	-18%	10µM*	19
CCOC(=O)c1sc2nc(C)nc(NCc3ccccc3OC)c2c1C	i	-5%	u	u	-73*
COc1ccc2c(c1)sc1ncc(C(=O)NCc3ccc(Cl)cc3)c(=O)n12	2%	-5%	-4%	x	-2
CCc1ccc2c(c1)NC(c1cccnc1)=NC(c1ccc(C(C)(C)C)cc1)=N2	u	-25%	0%	x	-23
CCCNC(=O)c1ccc2c(c1)N=C(CCC)c1ccccc1S2	u	u	-15%	x	-86*
O=[N+]([O-])c1ccc(N(CC(O)CN2CCCCC2)S(=O)(=O)c2ccccc2)cc1 (configuration not stated)	-11%	5%	-1%	u	-64*
CC(=O)c1cccc(CN2CCC(C(=O)Nc3cccc(-c4ccn[nH]4)c3)CC2)c1	-4%	-17%	32µM*	6.3µM*	u
CC(=O)c1c(C)[nH]c(C(=O)OCC(=O)Nc2cc(Cl)ccc2[N+](=O)[O-])c1C	x	x	28µM*	10µM*	100
SMILES	VACV mCherry inh	Vaccinia Venus	FMDV inh	HCV inh	HCMV antiviral
COc1ccccc1N1CCN(C(=O)CSc2ncnc3scc(-c4ccccc4)c23)CC1	-14%	-10%	u	u	-33
CCOc1cc(/C=C(/C#N)c2nc3ccccc3[nH]2)ccc1Oc1ccc([N+](=O)[O-])cn1	i	-24%	x	u	-22
COc1ccc(/C=C2\Sc3ccc(C(=O)N4CCOCC4)cc3N(C)C2=O)cc1	x	x	-3%	-21%	-32
CC(=O)c1ccc(S(=O)(=O)NCCC(=O)OCC(=O)N(Cc2ccccc2)C(C)(C)C)cc1	-8%	-10%	-20%	-5%	-19
Cc1ccc(-c2cc(-c3ccc(C)cc3)[n+](-c3ccccc3)c(-c3ccc(C)cc3)c2)cc1	u	3.5µM*	7.1µM*	25µM*	x
CCN(CC)CCNC(=O)c1cc2c(s1)-c1ccccc1SC2	x	x	-8%	11µM*	-72*
CCCCS(=O)(=O)c1oc(-c2cccs2)nc1S(=O)(=O)c1ccc(F)cc1	-15%[7.34 µM]	-11%[7.34 µM]	32µM*	x	-98*
CCN1C(=C(C#N)C#N)C=Cc2cc(C)ccc21	i	-9%	6%	-10%	-21
COc1ccccc1NC(=O)c1ccc(-c2ccc(Br)cc2)o1	u	u	2%	8.9µM*	168
Cn1c(CSCc2ccc(F)cc2)nnc1SCC(=O)N1CCN(c2ccccc2)CC1	x	u	u	u	-69*
CC1C/C(=C/c2ccccn2)C(=O)/C(=C/c2ccccn2)C1 (configuration not stated)	u	u	6.3µM*	2.2µM*	x
COc1ccc(NC(=S)N(CCCN2CCC(C)CC2)Cc2cccs2)cc1Cl	i	-6%	113%	u	-90*
COc1ccc(C#Cc2c(-c3ccccc3)n(C)c3ccccc23)cc1	-16%	-22%	0%	u	0
CC(C)C[C@H]1COc2ccc(Cl)cc2S(=O)(=O)N1	x	x	x	x	-31
CCCOc1ccc(C(=O)NCC(c2cccs2)N(C)C)cc1OC (configuration not stated)	25%	-21%	6%	u	-27
Cc1cc(=O)oc2cc(CN3C(=O)C(=O)c4cc(F)ccc43)ccc12	x	x	x	x	-39
COc1ccc(C(=O)NNC(=S)NC(=O)c2ccc(OC)cc2)cc1	x	x	-11%	-14%	-92*
Cc1ccc(OCC(=O)Nc2cccc(C(=O)OCc3cc(=O)n4cc(C)sc4n3)c2)cc1	-29%	-15%	-15%	x	u
COc1cccc(N2C(=O)NC(=O)/C(=C/c3ccc4c5c(cccc35)CC4)C2=O)c1	x	x	x	8%	-101*
S=C(Nc1ccccc1Cl)NC1CCN(Cc2ccccc2)CC1	-21%	-21%	0%	u	-34
O=C(Nc1ccc(F)cc1)N1CCCN(c2ccc(C(F)(F)F)cn2)CC1	i	-18%	-17%	u	-62*
Cc1cc(C)cc(NC(=O)CSc2nncn3c2cc2occc23)c1	-16%	-8%	-14%	x	u
Cc1c(C(=O)Nc2cccc([N+](=O)[O-])c2)sc2ncn(CC(=O)N3CCOCC3)c(=O)c12	u	-26%	-5%	7%	u
Cc1cc2c(cc1C)N(C(=O)CSC1=NCCS1)C(C)(C)c1ssc(=S)c1-2	-21%	-10%	u	u	-72*
COc1ccccc1CNC(=O)C1CCN(c2nc3ccc(Cl)cc3[nH]2)CC1	-8%	-8%	-6%	x	0
Cc1nnc(N2CCCC(C(=O)NCc3cccc(F)c3)C2)c2nn(-c3ccccc3)c(C)c12 (configuration not stated)	x	x	-1%	u	u

Screening results (PubChem BioAssay)
